Results from PubChem BioAssay (NCATS).
Records with an inconclusive call do not appear. Values without a mark were called inactive. Active and inactive are the calls of the source. Calls follow the shape of the dose curve; as a rule, active = well fitted cell-killing curve with a large enough effect; inconclusive = small, poorly fitted or top-dose-only effect; inactive = flat fitted curve, though single readings scatter.

test: Cell Viability - LYMP2-024 (AID 988); settings: LYMP2-024 lymphoblastoid cell viability; series mostly up to 92.2 µM; activity change, negative = cytotoxicity: at the top concentration; also: nearly all actives have a fitted effect of over 60% in size;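 as to activity change, negative = cytotoxicity: plate controls were DMSO only for no effect and 92 µM tetraoctylammonium bromide for full effect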
From the text: NIH Chemical Genomics Center [NCGC]
NIH Molecular Libraries Screening Centers Network [MLSCN]
National Institutes of Environmental Health Sciences [NIEHS]
National Toxicology Program [NTP]
We have developed a 1536-well cell-based assay for quantitative high throughput screening (qHTS) against a number of cell lines to determine in vitro cytotoxicity of small molecules. This particular assay uses a human lymphoblastoid cell line (LYMP2-024) purchased from Coriell Institute for Medical Research.
NCGC Assay Protocol Summary:
The CellTiter-Glo luminescent cell viability assay (Promega) is a homogeneous method to measure the number of viable cells in culture. The end point readout of this assay is based on quantitation of intracellular ATP, an indicator of metabolic activity, using the luciferase reaction. Luciferase catalyzes the oxidation of beetle Luciferin to oxyluciferin and light in the presence of ATP. The luminescent signal is proportional to amount of ATP present.
Using the CellTiter-Glo luminescent cell viability assay, the amount of cellular ATP was measured in the lymphoblastoid cell line with complete culture medium following compound treatment for 24 hours. The assay was performed in opaque white Kalypsys 1536-well plates. In the screen, tetraoctylammonium bromide was used as positive control. Library compounds were measured for their ability to cause acute toxicity in the cell line, as reflected by a decrease in intracellular ATP levels, in a concentration-dependent manner. […] AC50 values were determined from concentration-response data modeled with the standard Hill equation.
qHTS protocol for CellTiter Glo lymphoblastoid cellular assay
[Step] [Parameter] [Value] [Description]
1. Reagent; 5 uL; 2500 lymphoblastoid cells/well
2. Time; 5 hr; 37 C incubation
4. Controls; 23 nL; Tetraoctylammonium bromide 6.4pM to 92 uM
5. Time; 24 hr; 37 C incubation
6. Reagent; 5 uL; CellTiter Glo reagent
7. Time; 30 min; Room Temperature
8. Detection; Luminescence; Viewlux plate reader
Keywords: cell viability, cytotoxicity, lymphoblastoid cell line, luminescence, NTPHTS, NTPHTS_NCGC, NIEHS, DSSTox, MLSMR, MLSCN, NIH Roadmap, qHTS, NCGC
Potency is read from the fitted curve at half-maximal effect.

SMILES | activity change, negative = cytotoxicity [%] | Potency
CCCNC(=O)NS(=O)(=O)c1ccc(Cl)cc1 | -12.6 | 
CC/C(=C(\c1ccccc1)c1ccc(OCCN(C)C)cc1)c1ccccc1 |  | 50.1 µM (active)
O=c1c(-c2ccc(O)cc2)coc2cc(O)ccc12 | -11.7 | 
CN(C)CCC(c1ccccc1)c1ccccn1 (centres undefined) | -4.98 | 
CCn1cc(C(=O)O)c(=O)c2ccc(C)nc21 | 7.48 | 
O=C(O)c1cc(O)c2c(c1)C(=O)c1cccc(O)c1C2=O | -12 | 
O=C1NC(=O)C(c2ccccc2)(c2ccccc2)N1 | -6.66 | 
O=c1[nH]cnc2c1ncn2[C@H]1CC[C@@H](CO)O1 | -1.43 | 
O=C(O)Cc1cccc2ccccc12 | -2.19 | 
CC(=O)c1ccc(S(=O)(=O)NC(=O)NC2CCCCC2)cc1 | -15.7 | 
CCCCC1C(=O)N(c2ccccc2)N(c2ccccc2)C1=O | -1.16 | 
O=c1c(O)c(-c2ccc(O)cc2)oc2cc(O)cc(O)c12 | -7.22 | 
CC(=O)O[C@]1(C(C)=O)CC[C@H]2[C@@H]3C=C(Cl)C4=CC(=O)[C@@H]5C[C@@H]5[C@]4(C)[C@H]3CC[C@@]21C | -29.8 | 
CC1=C(/C=C/C(C)=C/C=C/C(C)=C/C(=O)Nc2ccc(O)cc2)C(C)(C)CCC1 |  | 39.8 µM (active)
